Measured values published in PubChem BioAssay (NCI).
The panel holds about 79,000 compounds, 15% with a hit somewhere; the sample as a whole holds those more often. Active and inactive are the calls of the source. No stated cut-off is given here; in the data, active means growth inhibition above about 70%; inactive means the rest.

How the values were obtained:
[1] = NCI Yeast Anticancer Drug Screen. Data for the rad52 strain (AID 147);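 further: 0% = growth of vehicle-treated control cultures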; details: S. cerevisiae rad52 mutant growth inhibition, active compounds read high
In short: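 Measured: yeast growth inhibition. System: strain with a defined DNA damage repair alteration. Reference: vehicle-treated control cultures.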

[2] = NCI Yeast Anticancer Drug Screen. Data for the wt1 strain (AID 149);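 further: 0% = growth of vehicle-treated wt1 cultures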; details: S. cerevisiae wt1 strain (SPY 50644) growth inhibition, active compounds read high
In short: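 The wt1 strain was treated with compounds, and growth was compared with vehicle-treated cultures to give inhibition.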

[3] = NCI Yeast Anticancer Drug Screen. Data for the rad50EPP+ strain (AID 151);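 further: 0% = growth of vehicle-treated control cultures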; details: S. cerevisiae rad50 mutant strain, active compounds read high
In short: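 One strain with a rad50 alteration (rad50EPP+) was compound-treated, its growth then compared to that of vehicle controls.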

[4] = NCI Yeast Anticancer Drug Screen. Data for the mgt1 strain (AID 153); details: S. cerevisiae mgt1 mutant growth inhibition, active compounds read high
In short: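 After exposure of the mgt1 yeast mutant to compound, growth was measured and reported as inhibition compared with vehicle controls.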

[5] = NCI Yeast Anticancer Drug Screen. Data for the rad50 strain (AID 155);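 further: 0% = growth of vehicle-only cultures of the same strain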; details: S. cerevisiae rad50 strain growth inhibition, active compounds read high
In short: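 Cells are treated with compound, grown, and their growth is then scored against vehicle-only cultures of the same repair-deficient yeast strain.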

[6] = NCI Yeast Anticancer Drug Screen. Data for the mec2-1 strain (AID 157); details: S. cerevisiae mec2-1 strain, active compounds read high
In short: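 Test agents were screened against the mec2-1 yeast strain, with defined DNA repair or cell cycle alteration. Growth was scored as inhibition against vehicle-only controls.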

[7] = NCI Yeast Anticancer Drug Screen. Data for the rad14 strain (AID 159);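 further: 0% = growth of vehicle-treated control cultures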; details: S. cerevisiae rad14 strain growth inhibition, active compounds read high
In short: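 Readout: yeast growth inhibition, referenced to vehicle-only cultures. Strain bears a defined alteration in DNA damage repair.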

[8] = NCI Yeast Anticancer Drug Screen. Data for the sgs1 mgt1 strain (AID 161);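 further: 0% = growth of cultures given vehicle only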; details: S. cerevisiae sgs1 mgt1 strain, active compounds read high
In short: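 Test agents were incubated with a DNA-repair-mutant yeast strain. Growth was then read and compared against vehicle-treated controls.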

[9] = NCI Yeast Anticancer Drug Screen. Data for the CLN2oe strain (AID 163);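 further: 0% = growth of vehicle-only control cultures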; details: S. cerevisiae CLN2oe strain, active compounds read high
In short: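 Here, growth inhibition in a cell-cycle-altered yeast strain after compound exposure was quantified against vehicle control growth.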

[10] = NCI Yeast Anticancer Drug Screen. Data for the cln2 rad14 strain (AID 165);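 further: 0% = growth equal to vehicle treated cultures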; details: S. cerevisiae cln2 rad14 strain, active compounds read high
In short: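 Growth of compound-exposed yeast (cln2 rad14 genotype) measured and expressed as inhibition relative to vehicle.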

[11] = NCI Yeast Anticancer Drug Screen. Data for the bub3 strain (AID 167); details: S. cerevisiae bub3 mutant strain, active compounds read high
In short: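 Part of a panel of yeast mutants defective in DNA damage repair or cell cycle regulation. Each strain is grown with compound, and inhibition is calculated relative to solvent-treated cultures.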

[12] = NCI Yeast Anticancer Drug Screen. Data for the wt2 strain (AID 169);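 further: 0% = growth of vehicle-treated yeast cultures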; details: S. cerevisiae wt2 strain growth inhibition, active compounds read high
In short: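 Genetically defined yeast strains from a DNA-repair/cell-cycle panel were used. Compound-exposed yeast growth was measured, and the inhibition was calculated relative to vehicle treatment.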

[13] = NCI Yeast Anticancer Drug Screen. Data for the mlh1 strain (AID 171);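 further: 0% = growth of vehicle-treated control cultures of the same strain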; details: S. cerevisiae mlh1 strain growth inhibition, active compounds read high
In short: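 Here the genetically defined yeast mutant is grown with each compound, and the extent to which its growth falls below that of vehicle-exposed cells is reported.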

[14] = NCI Yeast Anticancer Drug Screen. Data for the sgs1 strain (AID 173);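 further: 0% = growth of vehicle-only control cultures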; details: S. cerevisiae sgs1 mutant, active compounds read high
In short: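 Relative growth inhibition, referenced to vehicle, was determined in a yeast strain with a defined alteration affecting DNA damage repair or cell cycle control after compound exposure.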

[15] = NCI Yeast Anticancer Drug Screen. Data for the mlh1 rad18 strain (AID 175); details: S. cerevisiae mlh1 rad18 strain growth inhibition, active compounds read high
In short: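 In this whole-cell yeast screen, a strain with altered DNA damage repair is challenged with compound, and its growth is measured against matched vehicle-treated controls.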

[16] = NCI Yeast Anticancer Drug Screen. Data for the rad18 strain (AID 177); details: S. cerevisiae rad18 mutant growth inhibition, active compounds read high
In short: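 Screen uses a yeast strain with a defined lesion in DNA damage repair; compound effect is read as loss of growth compared to untreated vehicle cultures.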

[17] = at 5.0 µM (retest, dose inferred, filed as 0.5)
[18] = at 50.0 µM (retest, dose inferred, filed as 5.0)

Measured: growth inhibition

O=C1C=CC(=O)C1(Br)Br
inactive: [1]; at 1.2 µM 7% | [1]; at 3.7 µM 24% | [1]; at 11.0 µM 62% | [2]; at 1.2 µM -1% | [2]; at 3.7 µM 0% | [2]; at 11.0 µM 8% | [2]; at 33.0 µM 66% | [3]; at 1.2 µM 2% | [3]; at 3.7 µM 15% | [3]; at 11.0 µM 33% | [4]; at 1.2 µM 1% | [4]; at 3.7 µM -4% | [4]; at 11.0 µM 25% | [5]; at 1.2 µM 4% | [5]; at 3.7 µM 24% | [5]; [17] 21% | [5]; at 11.0 µM 65% | [6]; at 1.2 µM 1% | [6]; at 3.7 µM 5% | [6]; [17] 3% | [6]; at 11.0 µM 23% | [7]; at 1.2 µM 1% | [7]; at 3.7 µM 13% | [7]; at 11.0 µM 28% | [8]; [17] 54% | [9]; at 1.2 µM -5% | [9]; at 3.7 µM 3% | [9]; at 11.0 µM 18% | [10]; [17] 11% | [11]; at 1.2 µM 3% | [11]; at 3.7 µM 3% | [11]; [17] 28% | [11]; at 11.0 µM 18% | [12]; at 1.2 µM -4% | [12]; at 3.7 µM -4% | [12]; at 11.0 µM 24% | [13]; at 1.2 µM 1% | [13]; at 3.7 µM 11% | [13]; at 11.0 µM 36% | [14]; at 1.2 µM -13% | [14]; at 3.7 µM -14% | [16]; at 1.2 µM 15% | [16]; at 3.7 µM 40%
active: [1]; at 33.0 µM 95% | [1]; at 100.0 µM 99% | [2]; at 100.0 µM 99% | [3]; at 33.0 µM 71% | [3]; at 100.0 µM 99% | [4]; at 33.0 µM 91% | [4]; at 100.0 µM 99% | [5]; at 33.0 µM 94% | [5]; [18] 99% | [5]; at 50.0 µM 99.6% | [5]; at 100.0 µM 99% | [6]; at 33.0 µM 77% | [6]; [18] 100% | [6]; at 50.0 µM 99.8% | [6]; at 100.0 µM 99% | [7]; at 33.0 µM 88% | [7]; at 100.0 µM 99% | [8]; [18] 99% | [8]; at 50.0 µM 99.2% | [9]; at 33.0 µM 75% | [9]; at 100.0 µM 98% | [10]; [18] 99% | [10]; at 50.0 µM 99.2% | [11]; at 33.0 µM 95% | [11]; [18] 99% | [11]; at 50.0 µM 99.4% | [11]; at 100.0 µM 99% | [12]; at 33.0 µM 97% | [12]; at 100.0 µM 99% | [13]; at 33.0 µM 95% | [13]; at 100.0 µM 99% | [14]; at 11.0 µM 75% | [14]; at 33.0 µM 99% | [14]; at 100.0 µM 99% | [15]; [17] 78% | [15]; [18] 99% | [15]; at 50.0 µM 99.2% | [16]; at 11.0 µM 77% | [16]; at 33.0 µM 95% | [16]; at 100.0 µM 99%

CC[C@](O)(C(=O)O)c1cc2n(c(=O)c1CO)Cc1cc3ccccc3nc1-2
active: [1]; at 1.2 µM 92% | [1]; at 3.7 µM 94% | [1]; at 11.0 µM 95% | [1]; at 33.0 µM 96% | [1]; at 100.0 µM 96% | [2]; at 33.0 µM 92% | [2]; at 100.0 µM 94% | [3]; at 1.2 µM 80% | [3]; at 3.7 µM 93% | [3]; at 11.0 µM 96% | [3]; at 33.0 µM 97% | [3]; at 100.0 µM 98% | [4]; at 33.0 µM 80% | [4]; at 100.0 µM 95% | [5]; at 1.2 µM 95% | [5]; at 3.7 µM 97% | [5]; [17] 97% | [5]; at 11.0 µM 97% | [5]; at 33.0 µM 97% | [5]; [18] 98% | [5]; at 50.0 µM 98.3% | [5]; at 100.0 µM 97% | [6]; at 3.7 µM 82% | [6]; [17] 95% | [6]; at 11.0 µM 94% | [6]; at 33.0 µM 95% | [6]; [18] 98% | [6]; at 50.0 µM 97% | [6]; at 100.0 µM 96% | [7]; at 11.0 µM 81% | [7]; at 33.0 µM 93% | [7]; at 100.0 µM 96% | [8]; [17] 88% | [8]; [18] 97% | [8]; at 50.0 µM 97.2% | [9]; at 11.0 µM 88% | [9]; at 33.0 µM 93% | [9]; at 100.0 µM 96% | [10]; [18] 96% | [10]; at 50.0 µM 87.8% | [11]; at 33.0 µM 91% | [11]; [18] 97% | [11]; at 50.0 µM 96.8% | [11]; at 100.0 µM 95%
inactive: [2]; at 1.2 µM 0% | [2]; at 3.7 µM 10% | [2]; at 11.0 µM 67% | [4]; at 1.2 µM -1% | [4]; at 3.7 µM 7% | [4]; at 11.0 µM 67% | [6]; at 1.2 µM 14% | [7]; at 1.2 µM 3% | [7]; at 3.7 µM 29% | [9]; at 1.2 µM -7% | [9]; at 3.7 µM 36% | [10]; [17] 66% | [11]; at 1.2 µM -16% | [11]; at 3.7 µM -3% | [11]; [17] 58% | [11]; at 11.0 µM 67%
